Tests used:
Assay in all cases: log2 ratio of Biotin-Ahx-Ub-VS probe labelling (fragment/DMSO); higher = less target engagement (more negative = stronger competition), active = hit call of the paper (q ≤ 0.05, log2 ratio ≤ -1)
Conditions in all cases: compound concentration: 200 uM; treatment time: 3 h
USP34 = USP34 (UniProt Q70CQ2)
How it was run: (§1)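 Labelled DUBs from HEK293T lysate were NeutrAvidin-enriched, digested with LysC and trypsin, and run by diaPASEF LC-MS/MS. Before that, each 495 µg sample in Tris/CHAPS/IGEPAL buffer with protease inhibitors was treated in triplicate with fragment at 200 µM or vehicle for 3 h, then with Biotin-Ahx-Ub-VS at 0.5 µM final for 1 h. Values are average log2 ratios of fragment over vehicle by unpaired t-test, based on global-median-normalised Spectronaut label-free quantities from proteins with ≥2 unique peptides.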

USP36 = molecular target: T1, USP36 (UniProt Q9P275)
T1 sequence (whole entry): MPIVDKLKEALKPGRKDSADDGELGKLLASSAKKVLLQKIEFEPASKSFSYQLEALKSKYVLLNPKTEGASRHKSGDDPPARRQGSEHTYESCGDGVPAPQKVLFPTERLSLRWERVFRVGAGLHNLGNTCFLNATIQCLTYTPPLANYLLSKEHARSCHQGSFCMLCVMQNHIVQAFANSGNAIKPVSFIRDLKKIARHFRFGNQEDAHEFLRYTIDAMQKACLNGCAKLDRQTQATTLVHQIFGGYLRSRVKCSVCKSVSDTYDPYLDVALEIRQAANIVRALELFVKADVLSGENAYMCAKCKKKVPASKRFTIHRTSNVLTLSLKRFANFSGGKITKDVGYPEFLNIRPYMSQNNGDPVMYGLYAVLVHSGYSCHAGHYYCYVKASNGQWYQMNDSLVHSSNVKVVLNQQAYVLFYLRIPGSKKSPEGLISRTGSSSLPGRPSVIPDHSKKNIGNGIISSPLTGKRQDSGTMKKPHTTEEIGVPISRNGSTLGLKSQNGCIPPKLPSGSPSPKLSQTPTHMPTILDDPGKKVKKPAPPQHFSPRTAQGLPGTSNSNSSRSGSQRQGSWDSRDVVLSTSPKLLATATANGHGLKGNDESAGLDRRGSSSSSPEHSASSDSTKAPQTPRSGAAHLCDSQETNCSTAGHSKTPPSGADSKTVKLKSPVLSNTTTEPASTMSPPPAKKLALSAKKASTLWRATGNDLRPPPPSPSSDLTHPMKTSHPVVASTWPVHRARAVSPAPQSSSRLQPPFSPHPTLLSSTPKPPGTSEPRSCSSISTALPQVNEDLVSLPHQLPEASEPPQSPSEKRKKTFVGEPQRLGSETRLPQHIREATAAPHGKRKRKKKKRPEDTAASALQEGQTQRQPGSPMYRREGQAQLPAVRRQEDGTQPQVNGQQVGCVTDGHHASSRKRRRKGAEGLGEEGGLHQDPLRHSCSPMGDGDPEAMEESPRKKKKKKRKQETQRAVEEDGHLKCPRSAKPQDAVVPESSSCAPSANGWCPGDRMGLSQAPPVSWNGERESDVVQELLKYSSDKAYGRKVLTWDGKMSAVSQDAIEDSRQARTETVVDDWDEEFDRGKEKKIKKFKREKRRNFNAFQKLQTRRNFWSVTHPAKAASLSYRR
How it was run: as §1

USP38 = molecular target: T2, USP38 (UniProt Q8NB14)
T2 sequence (whole entry): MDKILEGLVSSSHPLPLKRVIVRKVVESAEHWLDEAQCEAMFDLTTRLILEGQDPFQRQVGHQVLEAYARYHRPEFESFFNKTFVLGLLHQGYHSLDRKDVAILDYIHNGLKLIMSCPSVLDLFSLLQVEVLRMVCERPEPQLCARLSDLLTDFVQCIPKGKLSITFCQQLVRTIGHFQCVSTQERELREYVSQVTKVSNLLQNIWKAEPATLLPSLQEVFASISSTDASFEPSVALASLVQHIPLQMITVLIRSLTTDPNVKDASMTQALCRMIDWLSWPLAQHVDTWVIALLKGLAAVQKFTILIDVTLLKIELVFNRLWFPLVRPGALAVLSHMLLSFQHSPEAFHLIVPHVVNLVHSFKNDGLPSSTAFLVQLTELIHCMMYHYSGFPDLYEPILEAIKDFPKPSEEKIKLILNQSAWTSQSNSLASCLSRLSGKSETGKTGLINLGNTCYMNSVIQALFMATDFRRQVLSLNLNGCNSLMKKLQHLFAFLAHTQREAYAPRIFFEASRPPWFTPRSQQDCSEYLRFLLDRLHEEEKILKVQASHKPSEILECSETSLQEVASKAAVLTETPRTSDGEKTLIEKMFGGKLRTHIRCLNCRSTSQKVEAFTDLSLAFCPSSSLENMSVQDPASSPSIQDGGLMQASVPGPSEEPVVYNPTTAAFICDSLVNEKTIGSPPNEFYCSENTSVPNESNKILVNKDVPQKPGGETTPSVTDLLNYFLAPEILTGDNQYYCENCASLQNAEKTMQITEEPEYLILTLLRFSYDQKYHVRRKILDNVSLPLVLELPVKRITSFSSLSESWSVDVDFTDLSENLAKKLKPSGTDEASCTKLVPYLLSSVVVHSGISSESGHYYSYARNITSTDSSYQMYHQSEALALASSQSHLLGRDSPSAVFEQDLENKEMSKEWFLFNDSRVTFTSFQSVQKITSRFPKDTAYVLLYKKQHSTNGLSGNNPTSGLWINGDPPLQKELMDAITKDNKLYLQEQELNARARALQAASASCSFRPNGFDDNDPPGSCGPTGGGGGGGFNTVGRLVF
How it was run: as §1

USP39 = molecular target: T3, USP39 (UniProt Q53GS9)
T3 sequence (whole entry): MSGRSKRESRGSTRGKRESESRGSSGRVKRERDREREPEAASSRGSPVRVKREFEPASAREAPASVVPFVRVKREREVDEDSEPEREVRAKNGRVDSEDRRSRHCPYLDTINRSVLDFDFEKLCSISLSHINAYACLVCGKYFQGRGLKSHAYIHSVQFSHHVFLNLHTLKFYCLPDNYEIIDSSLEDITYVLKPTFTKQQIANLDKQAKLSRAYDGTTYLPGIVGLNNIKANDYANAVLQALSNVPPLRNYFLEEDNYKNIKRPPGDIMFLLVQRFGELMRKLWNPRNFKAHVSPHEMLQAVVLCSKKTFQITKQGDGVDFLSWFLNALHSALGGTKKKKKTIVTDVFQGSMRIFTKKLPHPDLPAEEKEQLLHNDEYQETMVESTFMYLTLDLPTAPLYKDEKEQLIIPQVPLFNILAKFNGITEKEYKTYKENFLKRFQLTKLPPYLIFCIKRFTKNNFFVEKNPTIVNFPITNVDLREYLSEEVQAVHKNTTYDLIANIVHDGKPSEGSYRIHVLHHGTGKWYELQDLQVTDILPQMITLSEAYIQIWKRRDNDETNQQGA
How it was run: as §1

USP4 = molecular target: T4, USP4 (UniProt Q13107)
T4 sequence (whole entry): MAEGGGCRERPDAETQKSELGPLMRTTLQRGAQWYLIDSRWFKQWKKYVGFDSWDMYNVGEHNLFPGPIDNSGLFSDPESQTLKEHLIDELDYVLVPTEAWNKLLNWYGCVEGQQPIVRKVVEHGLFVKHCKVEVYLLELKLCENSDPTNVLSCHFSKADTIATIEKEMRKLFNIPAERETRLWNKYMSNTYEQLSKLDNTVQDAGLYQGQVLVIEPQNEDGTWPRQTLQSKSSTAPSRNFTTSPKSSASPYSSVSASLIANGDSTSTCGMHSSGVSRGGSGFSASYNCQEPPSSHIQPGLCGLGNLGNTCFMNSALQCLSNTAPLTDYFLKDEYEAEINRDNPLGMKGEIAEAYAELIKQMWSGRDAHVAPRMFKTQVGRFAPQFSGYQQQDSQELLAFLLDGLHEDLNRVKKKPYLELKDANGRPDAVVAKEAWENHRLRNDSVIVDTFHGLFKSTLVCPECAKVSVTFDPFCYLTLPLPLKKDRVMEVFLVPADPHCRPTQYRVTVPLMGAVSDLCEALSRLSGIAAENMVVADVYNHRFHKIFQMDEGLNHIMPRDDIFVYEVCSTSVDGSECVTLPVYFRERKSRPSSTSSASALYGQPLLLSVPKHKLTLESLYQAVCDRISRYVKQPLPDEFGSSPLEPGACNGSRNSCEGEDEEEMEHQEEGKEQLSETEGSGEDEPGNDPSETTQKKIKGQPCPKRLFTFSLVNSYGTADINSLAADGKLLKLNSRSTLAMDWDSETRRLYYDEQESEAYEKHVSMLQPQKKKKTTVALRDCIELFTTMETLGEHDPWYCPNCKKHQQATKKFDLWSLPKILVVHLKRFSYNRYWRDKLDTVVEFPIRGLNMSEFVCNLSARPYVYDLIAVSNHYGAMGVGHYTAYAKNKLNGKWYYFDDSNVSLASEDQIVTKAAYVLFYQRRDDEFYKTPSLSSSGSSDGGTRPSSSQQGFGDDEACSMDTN
How it was run: as §1

Measured: log2 ratio of Biotin-Ahx-Ub-VS probe labelling

Sequence of USP34 (Q70CQ2 whole entry, the tested form may be a part): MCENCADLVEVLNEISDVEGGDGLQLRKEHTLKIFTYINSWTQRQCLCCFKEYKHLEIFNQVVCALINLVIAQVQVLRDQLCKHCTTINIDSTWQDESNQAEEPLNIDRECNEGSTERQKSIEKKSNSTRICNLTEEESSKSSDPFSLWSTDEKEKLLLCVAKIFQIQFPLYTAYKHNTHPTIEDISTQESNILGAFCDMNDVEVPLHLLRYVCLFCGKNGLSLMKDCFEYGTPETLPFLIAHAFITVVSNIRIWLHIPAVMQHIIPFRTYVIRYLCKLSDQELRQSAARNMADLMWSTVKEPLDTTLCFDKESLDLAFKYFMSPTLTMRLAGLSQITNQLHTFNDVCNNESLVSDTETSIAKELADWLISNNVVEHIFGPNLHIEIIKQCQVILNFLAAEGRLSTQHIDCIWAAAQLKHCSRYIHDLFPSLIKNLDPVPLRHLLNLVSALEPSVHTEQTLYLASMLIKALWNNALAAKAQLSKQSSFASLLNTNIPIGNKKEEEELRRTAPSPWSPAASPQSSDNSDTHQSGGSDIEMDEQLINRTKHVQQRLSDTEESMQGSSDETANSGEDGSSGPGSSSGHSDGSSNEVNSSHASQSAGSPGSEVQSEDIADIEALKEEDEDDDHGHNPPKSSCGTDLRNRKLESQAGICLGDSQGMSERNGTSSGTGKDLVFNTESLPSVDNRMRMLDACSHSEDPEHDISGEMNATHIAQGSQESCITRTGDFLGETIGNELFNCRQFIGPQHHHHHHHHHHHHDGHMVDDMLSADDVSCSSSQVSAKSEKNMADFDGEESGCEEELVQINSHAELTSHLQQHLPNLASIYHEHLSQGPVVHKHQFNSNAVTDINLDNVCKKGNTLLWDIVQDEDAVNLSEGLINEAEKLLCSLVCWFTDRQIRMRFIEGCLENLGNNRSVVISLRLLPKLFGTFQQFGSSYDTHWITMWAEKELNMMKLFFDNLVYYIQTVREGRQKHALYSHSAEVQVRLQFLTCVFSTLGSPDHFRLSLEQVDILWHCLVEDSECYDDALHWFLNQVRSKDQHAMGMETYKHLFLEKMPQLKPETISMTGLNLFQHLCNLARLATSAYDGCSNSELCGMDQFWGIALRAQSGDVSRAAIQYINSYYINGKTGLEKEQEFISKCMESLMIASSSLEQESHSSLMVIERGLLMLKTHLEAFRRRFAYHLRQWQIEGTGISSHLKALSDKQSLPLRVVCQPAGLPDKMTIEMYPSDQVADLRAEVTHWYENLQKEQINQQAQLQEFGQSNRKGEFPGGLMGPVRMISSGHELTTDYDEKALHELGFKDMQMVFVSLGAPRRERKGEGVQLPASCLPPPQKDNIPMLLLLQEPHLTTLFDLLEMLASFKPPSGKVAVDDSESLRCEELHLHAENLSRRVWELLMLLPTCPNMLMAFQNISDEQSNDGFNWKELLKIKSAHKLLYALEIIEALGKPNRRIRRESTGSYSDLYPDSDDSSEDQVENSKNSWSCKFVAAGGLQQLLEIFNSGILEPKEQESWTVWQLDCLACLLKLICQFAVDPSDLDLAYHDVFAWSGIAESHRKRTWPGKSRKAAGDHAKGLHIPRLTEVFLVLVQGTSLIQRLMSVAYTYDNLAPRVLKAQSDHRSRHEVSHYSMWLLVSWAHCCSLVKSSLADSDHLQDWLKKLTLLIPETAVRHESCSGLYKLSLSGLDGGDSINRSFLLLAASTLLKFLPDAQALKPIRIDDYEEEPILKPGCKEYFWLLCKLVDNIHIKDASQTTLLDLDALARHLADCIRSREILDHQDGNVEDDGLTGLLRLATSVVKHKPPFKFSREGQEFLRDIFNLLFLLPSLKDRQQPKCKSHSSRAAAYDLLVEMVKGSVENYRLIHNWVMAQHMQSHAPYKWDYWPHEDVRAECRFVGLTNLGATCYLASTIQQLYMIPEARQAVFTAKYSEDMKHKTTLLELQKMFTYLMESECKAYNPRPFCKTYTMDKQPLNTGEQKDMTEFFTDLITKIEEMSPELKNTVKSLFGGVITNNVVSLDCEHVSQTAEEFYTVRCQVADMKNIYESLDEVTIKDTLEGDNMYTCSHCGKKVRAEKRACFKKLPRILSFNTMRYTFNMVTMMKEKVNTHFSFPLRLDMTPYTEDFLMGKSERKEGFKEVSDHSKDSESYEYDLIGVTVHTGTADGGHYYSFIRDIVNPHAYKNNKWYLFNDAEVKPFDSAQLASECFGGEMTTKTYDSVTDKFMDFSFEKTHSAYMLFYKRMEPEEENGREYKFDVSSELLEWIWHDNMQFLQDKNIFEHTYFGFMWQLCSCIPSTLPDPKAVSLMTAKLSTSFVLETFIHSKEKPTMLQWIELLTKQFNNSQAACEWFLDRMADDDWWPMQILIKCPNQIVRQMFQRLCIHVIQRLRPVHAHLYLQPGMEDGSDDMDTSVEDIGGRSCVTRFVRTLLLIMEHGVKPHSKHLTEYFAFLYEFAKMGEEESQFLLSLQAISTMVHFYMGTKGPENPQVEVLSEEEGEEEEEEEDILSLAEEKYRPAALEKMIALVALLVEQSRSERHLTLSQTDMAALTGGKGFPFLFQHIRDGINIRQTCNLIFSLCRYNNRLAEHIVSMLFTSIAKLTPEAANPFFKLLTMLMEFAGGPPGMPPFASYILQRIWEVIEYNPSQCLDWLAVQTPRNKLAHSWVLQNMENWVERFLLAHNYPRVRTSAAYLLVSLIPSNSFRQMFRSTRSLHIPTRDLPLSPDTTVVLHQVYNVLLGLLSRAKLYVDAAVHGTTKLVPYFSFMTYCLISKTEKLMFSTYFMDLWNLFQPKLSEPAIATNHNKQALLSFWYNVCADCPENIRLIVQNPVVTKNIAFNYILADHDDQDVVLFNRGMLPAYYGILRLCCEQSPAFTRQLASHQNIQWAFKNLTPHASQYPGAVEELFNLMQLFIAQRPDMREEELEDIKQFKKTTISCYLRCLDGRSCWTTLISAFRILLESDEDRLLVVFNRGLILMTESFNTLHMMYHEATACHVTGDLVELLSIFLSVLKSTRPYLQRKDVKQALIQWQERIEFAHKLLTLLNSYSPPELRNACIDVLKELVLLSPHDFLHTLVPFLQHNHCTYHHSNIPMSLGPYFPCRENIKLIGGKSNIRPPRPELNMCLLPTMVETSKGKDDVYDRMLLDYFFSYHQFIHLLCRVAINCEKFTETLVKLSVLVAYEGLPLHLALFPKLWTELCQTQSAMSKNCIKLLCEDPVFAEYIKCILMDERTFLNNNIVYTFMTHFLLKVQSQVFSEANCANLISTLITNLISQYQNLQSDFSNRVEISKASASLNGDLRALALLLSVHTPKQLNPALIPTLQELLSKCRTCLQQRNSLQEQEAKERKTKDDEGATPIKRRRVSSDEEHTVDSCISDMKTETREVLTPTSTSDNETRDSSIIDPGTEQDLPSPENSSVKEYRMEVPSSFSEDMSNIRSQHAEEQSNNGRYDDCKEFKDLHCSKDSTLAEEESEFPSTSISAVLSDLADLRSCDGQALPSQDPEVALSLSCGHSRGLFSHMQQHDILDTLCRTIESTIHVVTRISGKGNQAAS

O=C(CCl)Nc1ccc(Cl)c(F)c1
inactive: USP34 -0.317 | USP36 -0.136 | USP38 -0.0529 | USP39 4.5e-05 | USP4 -0.159

From the supplement of paper PMC11732987, “Enantioselective OTUD7B fragment discovery through chemoproteomics screening and high-throughput optimisation” (Communications Chemistry, 2025)
